Test results taken from PubChem BioAssay AID1508624 (National Center for Advancing Translational Sciences (NCATS), 2021).
About 120 (0.25%) of roughly 48,000 compounds were called active. Inconclusive results (about 4%) are left out. The sample holds actives, similar compounds and a random draw of the others, so the mix is not that of the screen. The call rests on the fitted dose curve; in most records, active means well fitted activation curve with a large enough effect; inconclusive means small, poorly fitted or top-dose-only effect, or another doubt; inactive means no such curve, though single readings can be large or run the other way.

Assay: Primary qHTS for Identification of Small Molecule Activators of Huntingtin-Antisense Promoter Activity; further: nearly all actives have a fitted effect of over 55% in size
Conditions: HEK293 HTT-AS promoter firefly luciferase reporter (activity 0% = vehicle and -100% = no light), 24 h; series mostly up to 57.5 µM; activity change, positive = activation: at the top concentration
Source text: Assay Provider: Russell L. Margolis M.D.
Department Neurology, Johns Hopkins University School of Medicine, Baltimore, MD
Huntington's Disease (HD) is a neurodegenerative disorder caused by a CAG repeat expansion in exon 1 of huntingtin (HTT). While there are currently no disease-modifying treatments for HD, recent efforts have focused on development of nucleotide-based therapeutics to lower HTT expression. As an alternative to siRNA or oligonucleotide methods, we hypothesized that suppression of HTT expression might be accomplished by small molecules that either (1) directly decrease HTT expression by suppressing HTT promoter activity or (2) indirectly decrease HTT expression by increasing the promoter activity of HTT-AS, the gene antisense to HTT that appears to inhibit expression of HTT.
We developed and employed a high throughput screen for modifiers of HTT and HTT-AS promoter activity using luminescent reporter HEK293 cells; of the 52,041 compounds tested, we identified 898 replicable hits. We used a rigorous stepwise approach to assess compound toxicity and the capacity of the compounds to specifically lower huntingtin protein in 5 different cell lines, including HEK293 cells, HD lymphoblastoid cells, mouse primary neurons, HD iPSCs differentiated into cortical-like neurons, and HD hESCs. We found no compounds which were able to lower huntingtin without lowering cell viability in all assays, though the potential efficacy of a few compounds at non-toxic doses could not be excluded.
SEQUENCE No. (1, 2, 3, etc.); […] (e.g., Cells, Incubation, Reagent, etc.); VALUE and DESCRIPTION.
1; Reagent; 4 uL; 2,500 Hek293 luciferase reporter cells per wells
3; Compound; 23 nL; Control inhibitor / compound library
5; Reagent; 2.5 uL; Firefly Luc reagent; Dual-Glo Luciferase Reporter Assay System (Promega)
6; Time; 10 min; room temperature incubation
7; Detection; Luminescence; FLuc
NOTES (numbers refer to sequence above)
1; High-throughput screening, measuring luminescence from a Hek293 luciferase reporter, was performed in 1,536 well white-walled tissue-culture treated plates. 2,500 cells were plated in 4 µL of Opti-MEM per well using a Multidrop Combi Reagent Dispenser (ThermoFisher).
2; Assay plates were cultured for 24 hours.
3; Control inhibitor (PTC124; final concentration of 50 uM) and compound library (at final concentrations of 460 nM - 57.5 uM) were added to the assay plate using the Kalypsis Pintool Robotic System equipped with 1536 pinheads.
4; Cells were then incubated for 24 hours at 37 degrees C prior to luminescence measurements.
5; In all cases, luminescence was measured using the Dual-Glo Luciferase Reporter Assay System (Promega) following the manufacturer's instructions.
6; Room temperature incubation.
7; Luminescence signal was obtained using the PerkinElmer ViewLux plate reader. Results were normalized to vehicle control (0% activity) and zero RLU (-100% activity).

Activity change, positive = activation, inactive:
CCCN(CCC)S(=O)(=O)c1ccc(C(=O)Nc2sc3c(c2C(=O)OC)CCN(CC)C3)cc1 -29.2%
Cc1nn(-c2ccc(F)cc2)c(-n2cccc2)c1C(=O)N1CCN(c2ccccc2)CC1 -22.6%
Cc1ccc(C(=O)Nc2cc3c(cc2N2CCCC2)n(C)c(=O)c(=O)n3C)cc1 -7.49%
Cc1c(-c2nsc(NC(=O)c3cccc(Cl)c3)n2)nnn1-c1ccccc1C(F)(F)F -85.6%
CCOC(=O)c1ccc(NC(=O)CC2C(=O)N(c3ccccc3)C(=O)N2Cc2cccs2)cc1 (stereo not drawn) -8.82%
Cc1cc(C)cc(NC(=O)Cn2c(=O)c3ccccc3n3nncc23)c1 -1.71%
Cc1cccc(C)c1-n1ncc(C(=O)NCCCN2CCCCC2)c1C1CCN(C(=O)OC(C)(C)C)CC1 -21%
O=C(C1CC1)N1CCc2cc(Br)cc(S(=O)(=O)N3CCN(c4ccccc4F)CC3)c21 -14.5%
CCOC(=O)C1CCCN(S(=O)(=O)c2cc(-c3cc(C)no3)ccc2OC)C1 (stereo not drawn) -4.74%
CCC(=O)N1CCc2cc(S(=O)(=O)NC(C(=O)NCCc3ccc(C)cc3)C(C)C)ccc21 (stereo not drawn) -1.83%
CCOc1ccc(CCNC(=O)c2csc3c2CCCCC3)cc1 -21.7%
CCOc1cc(CNC(=O)c2sc3ncnc(N(C)C4CCCCC4)c3c2C)ccc1OC -35.7%
CCCC(=O)Nc1ccc(NC(=O)c2sc3ccccc3c2Cl)cc1 -35.3%
O=C(NC1CC(=O)N(c2ccc(F)cc2)C1)c1cccs1 (stereo not drawn) -7.05%
Cc1ccc2nc(-c3ccc(C)c(NC(=O)Cc4ccccc4)c3)oc2c1 -72.1%
Cc1ccccc1CCNC(=O)C1CCN(c2nc3ccccc3nc2C(F)(F)F)CC1 -6.9%
CCC(=O)N1c2ccccc2CC1C(=O)N1CCN(c2cccc(OC)c2)CC1 (stereo not drawn) -17.5%
CCOc1ccc(Nc2oc(/C=C/c3ccc(F)cc3)nc2C#N)cc1 4.81%
CCOc1ccc(NC(=O)c2c(NC(=O)Cc3ccccc3)sc3c2CCCCC3)cc1 -10.1%
Cc1cc(Cl)ccc1OCC(=O)N(Cc1ccc(N(C)C)cc1)C1CCS(=O)(=O)C1 (stereo not drawn) -14.8%
COc1ccccc1NC(=O)C1=C(C)Nc2nc(SCC(=O)c3ccc(C)cc3)nn2C1c1ccccc1C (stereo not drawn) 2.53%
COc1ccc(Cn2ccn(CC(=O)Nc3cc(C)ccc3C)c(=O)c2=O)cc1 -13.3%
O=S(=O)(c1ccc2nc(N3CCN(c4cccc(Cl)c4)CC3)ccc2c1)N1CCCCC1 -6.05%
